# A selection: hits, their analogues and other compounds. The true share with any hit is near 2.5%.
# p53ts 39C kill: p53ts cell cytotoxicity, nonpermissive temperature; H1299-p53A138V viability at 39C, ATP luminescence, 24 h; AID 902; 1.5% of 130,000 active; Potency, µM (highest dose often 46.1 µM), hits mostly cytotoxic; also: nearly all actives have a fitted effect of over 55% in size
# p53ts 32C kill: cytotoxicity in p53ts cells at permissive temperature; H1299-p53A138V at 32C, ATP luminescence viability, 24 h; Potency, µM (doses to about 46.1 µM), hits mostly cytotoxic; 0.93% of 130,000 active; also: nearly all actives have a fitted effect of over 55% in size
#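 ATP-content luminescence (ATPlite) read-out after 24 h compound exposure at 32C in H1299-p53A138V cells (600/well). Tested up to 46 uM. Normalized to DMSO (0%) and 100 uM tamoxifen (100% killing); Hill-fit AC50.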
# Luciferase inh: inhibitors of firefly luciferase | P08659 | purified firefly luciferase, luminescence, 8 min | Potency, µM (series often up to 57.1 µM), usual class: inhibitors | 2.2% of 72,000 active; also: nearly all actives have a fitted effect of over 40% in size
# Target sequence (P08659 whole entry, looked up): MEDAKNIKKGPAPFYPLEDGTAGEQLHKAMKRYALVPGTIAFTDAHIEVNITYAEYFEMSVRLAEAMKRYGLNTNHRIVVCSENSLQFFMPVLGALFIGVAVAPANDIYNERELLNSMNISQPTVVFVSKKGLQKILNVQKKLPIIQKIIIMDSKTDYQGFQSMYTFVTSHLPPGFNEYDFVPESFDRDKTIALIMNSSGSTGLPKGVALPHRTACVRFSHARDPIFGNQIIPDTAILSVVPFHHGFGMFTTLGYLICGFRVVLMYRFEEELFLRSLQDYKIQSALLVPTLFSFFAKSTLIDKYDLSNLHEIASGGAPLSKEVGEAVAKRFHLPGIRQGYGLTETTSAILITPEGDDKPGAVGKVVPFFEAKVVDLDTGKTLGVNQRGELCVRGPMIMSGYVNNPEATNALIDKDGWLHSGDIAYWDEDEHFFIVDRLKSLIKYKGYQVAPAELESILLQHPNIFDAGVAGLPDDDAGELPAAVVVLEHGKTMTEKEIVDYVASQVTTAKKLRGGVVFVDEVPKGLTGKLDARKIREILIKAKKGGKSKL
#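 Firefly luciferase (PKLight detection mix) with 10 uM ATP in pH 7.2 imidazole buffer (KCl, MgCl2, Tween 20, BSA). Compounds tested across a concentration series (qHTS). Luminescence read after 8 min at ambient temperature.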
# A number is an active result; n = inactive; u = inconclusive; x = no result given; ! = not confirmed by another sample; [ ] = dose if it differs, or a comment. Calls follow the shape of the dose curve; as a rule, active = well fitted curve in the direction sought with a large enough effect; inconclusive = small, poorly fitted or top-dose-only effect, or another doubt; inactive = no such curve, though single readings can be large; an effect the other way counts as inactive or inconclusive.
SMILES,p53ts 39C kill,p53ts 32C kill,Luciferase inh
CCC(C(=O)NCCCN(CC)CC)n1ncn2c(cc3occc32)c1=O (stereo not drawn),n,n,x
COc1ccccc1-c1ccc(Nc2cccc(C(F)(F)F)c2)nn1,n,n,x
CN(CCCNC(=O)c1cc2c(Cl)nc3ccccc3c2s1)Cc1ccccc1,u,n,x
O=C(Cc1ccc(F)cc1)NCCc1csc(-c2ccc(C(F)(F)F)cc2)n1,20µM,n,x
COc1ccc(C(=O)Nc2cccnc2)cc1OC,n,n,x
O=C(Nc1ccc2c(c1)OCO2)c1cnn2cccnc12,u,u,20µM
O=C(Nc1cccc(Cl)c1)c1cc(-c2ccc3c(c2)OCO3)on1,n,n,x
Clc1cccc(-n2ncc3c(N4CCN(Cc5ccccc5)CC4)ncnc32)c1,n,n,x
Cn1cccc1C(=O)N1CCC2(CC1)CCN(c1ccccn1)CC2,n,n,n[11.4 µM]
CCOC(=O)c1sc(Nc2nc3c(OC)cccc3s2)nc1C,n,n,16µM
C[C@@H](C(=O)NCc1nc2ccccc2[nH]1)[C@@H]1C[C@@]1(C)[C@@H](NC(=O)OCc1ccccc1)c1ccccc1,n,n,x
COc1ccc(C2=CC(c3cccc(C)c3)n3nnnc3N2)cc1 (stereo not drawn),n,n,x
[N-]=[N+]=N[C@@H]1[C@H](O)[C@H](CO)O[C@@H]1n1cnc2c(N)ncnc21,n[9.22 µM],n[9.22 µM],n[11.4 µM]
Cc1ccccc1NC(=O)Cn1c(=O)n(CCCCCC(=O)NCc2ccccc2Cl)c(=O)c2sccc21,n,n,x
CN1CCN(C(=O)c2ccc(Cl)c(S(=O)(=O)N3CCCCC3)c2)CC1,n,n,n
O=c1n(Cc2ccccc2Cl)c2ccccc2c2nc(-c3ccccc3)nn12,n,n,x
c1ccc(OCc2nc3ccccc3s2)cc1,n,n,13µM
COc1cccc(Cn2c(=O)cnc3cnc(OCc4ccccc4)nc32)c1,n,n,n[11.4 µM]
CCOC(=O)c1[nH]c2ccc(OC)cc2c1NC(=S)N1CCN(c2ccc(F)cc2)CC1,n,n,x
COc1cccc(Cn2c(=O)c(C)nc3cnc(OCc4ccccc4)nc32)c1,n,n,n[11.4 µM]
Cc1ccc(NC(=O)CSc2nc(-c3ccc(C(C)(C)C)cc3)nc3cc(=O)[nH]n23)cc1C,n,n,x
CC(C)(C)NC(=O)Nc1ccc2nccnc2c1,u,u,16µM
COc1ccc(-c2nc3cnc(N4CCN(C)CC4)nc3n(Cc3ccc(F)cc3)c2=O)cc1,n,n,n[11.4 µM]
O=C(NC1CCN(Cc2ccccc2)C1)c1ccc(Cc2nc3ccccc3[nH]2)cc1 (stereo not drawn),n,n,x
COC(=O)c1cc2oc3ccccc3c2n1CC(=O)Nc1ccc(OC)c(OC)c1OC,n,n,x
SMILES,p53ts 39C kill,p53ts 32C kill,Luciferase inh
CC(C)(C)c1ccc(CN(Cc2ccco2)c2cnc(S(C)(=O)=O)nc2C(=O)Nc2ccc(F)cc2)cc1,n,n,x
COc1cccc(C(=O)Nc2ccc(NC(=O)c3ccc(C(C)(C)C)cc3)cc2)c1,u,n,x
CCN(CCCNC(=O)c1cc2c(=O)n(C)c3ccccc3c2s1)Cc1ccccc1,13µM,n,x
O=C(Nc1cccnc1)Nc1ccc2c(c1)OCO2,u,u,15.8µM
CC(=O)c1cc2c(cc1O)OC(C)(C)C=C2,n,n,x
Cc1ccc(C(=O)NC2CCCCCC2)cc1N1CCCC1=O,n,n,n
O=C(Nc1cccnc1)c1cccnc1,n,n,n
O=C(CSc1nnc2sc3ccccc3n12)c1ccco1,n,n,15.8µM
CC(=O)c1cc2ccccc2oc1=O,n,n,n
Nc1nnc(C(=O)c2ccccc2N)s1,u,16µM,n
Cn1nnc(NC(=O)c2cccc(F)c2)n1,n,n,n
COc1ccc(C(=O)COc2cccc(NC(=O)c3ccco3)c2)cc1,n,n,x
COc1ccc(OC2C(O)COC2/C=C/C#Cc2ccc(F)cc2F)cc1 (stereo not drawn),n[9.22 µM],n[9.22 µM],x
O=c1c2c3c(sc2nnn1Cc1ccc(F)cc1)CCCC3,n,n,x
Cc1cccc(N/C=C/C(=O)c2cccs2)c1C,10µM,x,x
COc1cccc2sc(NC(=O)c3ccc4c(c3)OCCO4)nc12,5.01µM,u,x
C=CCNc1nc2c(c(=O)[nH]c(=O)n2C)n1Cc1cccc(C)c1,7.94µM,6.31µM,n
CCOc1ccc2nc(NC(=O)CSc3nnc(-c4ccncc4)n3CC3CCCO3)sc2c1 (stereo not drawn),n,u,2.5µM
Cc1cccc(-n2ncc3c(NCCCn4ccnc4)ncnc32)c1,n,n,n
O=C(Nc1ccncc1)C1COc2ccccc2O1 (stereo not drawn),n,n,n
COc1ccc(CCN2CCC(Nc3nc4ccccc4n3Cc3ccc(F)cc3)CC2)cc1,13µM!,n,n
O=C(Nc1nc2c(s1)CCCC2)C1COc2ccccc2O1 (stereo not drawn),u,u,10µM
O=S(=O)(Nc1cccc(-c2ccc(N3CCCCC3)nn2)c1)c1cccs1,6.31µM,10µM,x
COc1ccc(N2CCN(C(=O)CSc3ncccc3-c3nc4ccccc4[nH]3)CC2)cc1,n,n,13µM
COc1cccc(-c2nccc(N(C)Cc3ccco3)n2)c1,10µM,10µM,n[2.29 µM]
SMILES,p53ts 39C kill,p53ts 32C kill,Luciferase inh
Cc1nc(NC(=O)c2ccccc2)sc1-c1csc(N)n1,n,n,16µM
Cn1nnc2cc(C(=O)Nc3cccnc3)ccc21,n,n,n
CN1CCN(Cc2nc3c(c(=O)n(C)c(=O)n3C)n2Cc2ccccc2Cl)CC1,u,u,13µM
O=C(Nc1cccnc1)c1c(F)c(F)c(F)c(F)c1F,n,n,n
CC(C)CCOc1ccc(Cn2c(=O)sc3ccccc32)cc1,n,n,x
N#CCCS(=O)(=O)c1nnnn1-c1ccccc1,20µM,u,n
COc1ccc(C=Nc2c(O)ccc3ccccc23)cc1OC,n[9.22 µM],n[9.22 µM],u
COc1ccc(C(=O)Nc2cccc(OC)c2)cc1,12.6µM,10µM,7.94µM
COc1ccc(-c2nc3nc(C)cc(Nc4cccc(C(F)(F)F)c4)n3n2)cc1,n,n,x
CCN1C(=O)[C@H]2[C@H]3[C@H](O)[C@H](O)C/C(=N/OCC(C)C)[C@@H]3CC[C@@H]2C1=O,n[9.22 µM],n[9.22 µM],n[11.4 µM]
C=C(CO)[C@H]1Cc2c(ccc3c2O[C@H]2COc4cc(OC)c(OC)cc4[C@@H]2C3=O)O1,x,x,n[11.4 µM]
OC1CCC2Cc3ccccc3N=C12 (stereo not drawn),n,n,x
C=CC(=O)OCCCCCCOC(=O)C=C,n,n[1.84 µM],x
O=C(Nc1ccc2c(c1)OCO2)C1CCCN1C(=O)OCc1ccccc1 (stereo not drawn),n,n,n
O=C(O)CCN1C(=S)CSC1=S,n[9.22 µM],n[9.22 µM],n[11.4 µM]
Cc1cccc2c1Oc1ccccc1[C@@H]2NC(=O)c1ccc([N+](=O)[O-])cc1,n[9.22 µM],n[9.22 µM],n[11.4 µM]
Cc1ccc(Cl)cc1N1CCN(CCCNC(=O)c2ccc3nc(N4CCCCC4)sc3c2)CC1,n,n,x
CC1(C)CCC(NC(=O)[C@H](N)CCC(=O)O)CC1,n,n,n
COc1ccc(NC(=O)c2oc3ccc4c(c3c2C)C(=O)CC(C)(C)O4)cc1OC,4µM,10µM,x
COc1ccc2nc(NCc3ccccc3)[nH]c2c1,u,u,16µM
CCOC(=O)c1sc(N)c(C(=O)Nc2ccc(C)cc2C)c1C,n,n,x

# High-throughput results as filed in PubChem.
